The values below come from PubChem BioAssay (Tox21).

Values joined by “and” are separate entries in the source; they are usually repeats but may differ in a detail not shown here. Equal entries are not always repeated. Inconclusive results are not listed. More than one record can exist for a structure, and the calls need not agree. Active and inactive are the calls of the source. Unless noted, calls follow the shape of the dose curve; as a rule, active = well fitted curve in the direction sought with a large enough effect in the repeat runs; inconclusive = weak or mixed curves; inactive = no such curve, though single readings can be large; an effect the other way counts as inactive or inconclusive.

Experiment [1] can be described thus: qHTS assay for small molecules that induce genotoxicity in human embryonic kidney cells expressing luciferase-tagged ATAD5 (AID 651632). Also: nearly all actives have a fitted effect of over 15% in size. Also: potency is read from the fitted curve at half-maximal effect. Summed up: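 Genotoxicity read-out via ATAD5-luciferase: HEK293T cells, 16 hr compound incubation at 37C, Amplite detection.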
Experiment [2] in a line: qHTS assay for small molecule agonists of the p53 signaling pathway - cell viability (AID 651633; calls by dose curve; also: nearly all actives have a fitted effect of over 30% in size; also: potency is read from the fitted curve at half-maximal effect). Summed up: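 p53RE-bla cells, seeded at 4,000 per well and rested 5 h at 37 C/5% CO2, received compounds in DMSO for 16 h at 37 C. CellTiter-Glo was then added, and luminescence was read after 30 min at room temperature to gauge cytotoxicity.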
Experiment [3] is described as follows: qHTS assay for small molecules that induce genotoxicity in human embryonic kidney cells expressing luciferase-tagged ATAD5 - cell viability (AID 651634; calls by dose curve; also: nearly all actives have a fitted effect of over 25% in size; also: potency is read from the fitted curve at half-maximal effect). In a few lines:
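Live-cell protease activity (CellTiter-Fluor, fluorescence) indicates viability. HEK293T cells with luciferase-tagged ATAD5; 15.5 hr compound treatment at 37C.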

The nature of experiment [4]: qHTS assay for small molecule disruptors of the mitochondrial membrane potential - cell viability (AID 720634; calls by dose curve; also: nearly all actives have a fitted effect of over 20% in size; also: potency is read from the fitted curve at half-maximal effect). Summed up:
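Human hepatoma HepG2 cells were treated for 1 hr with test chemicals, then given m-MPI dye and CellTiter-Glo. Cell viability reflects luminescence proportional to cellular ATP.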
For orientation: In qHTS, concentration-response curves come from the screen itself.

Experiment [5] is described as follows: qHTS assay for small molecule disruptors of the mitochondrial membrane potential (AID 720635). Also: potency is read from the fitted curve at half-maximal effect. In a few lines: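 HepG2 cells (2,000/well) attached overnight at 37C, then took compound for 1 hr at 37C, 5% CO2. Mito-MPS dye was added for 30 min; fluorescence was read at 490/535 nm (monomers) and 540/590 nm (aggregates).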
Experiment [6] can be described thus: qHTS assay to test for compound auto fluorescence at 590 nm (red) in HepG2 cells (AID 720674). Summed up: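 Compound auto-fluorescence is scored relative to Rose Bengal sodium, measured at 540/590 nm in live HepG2 cultures after 1 hr compound contact (37 C, 5% CO2).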
Experiment [7] in a line: qHTS assay to test for compound auto fluorescence at 460 nm (blue) in HEK293 cells (AID 720678). In a few lines: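 Blue read-out at excitation 405 nm and emission 460 nm follows overnight compound exposure of HEK293 cells at 37C in 5% CO2. Activity is given as auto fluorescence equivalency to triamterene.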
The nature of experiment [8]: qHTS assay to test for compound auto fluorescence at 590 nm (red) in HEK293 cells (AID 720679). Summed up:
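Red channel, Ex/Em 540/590nm; signal expressed as equivalency to Rose Bengal sodium. HEK293, 2,000 cells/well, 10% dialyzed FBS; 23 nL compound pinned after 4-5 hr attachment; overnight 37C/5% CO2 before reading.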

A short description of experiment [9]: qHTS assay to test for compound auto fluorescence at 535 nm (green) in HepG2 cells (AID 720675).
Experiment [10] is described as follows: qHTS assay for small molecule agonists of the p53 signaling pathway (AID 651631; calls by dose curve; also: nearly all actives have a fitted effect of over 15% in size). In a few lines:
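Readout was fluorescence from the LiveBLAzer FRET substrate, applied for 2 h at room temperature after 16 h compound exposure at 37 °C. Cells were the p53RE-bla HCT-116 line, with beta-lactamase driven by p53 response elements.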

For the compound `CC(=O)[O][Sn]([c]1ccccc1)([c]1ccccc1)[c]1ccccc1`, the Potency entry in [1] and in [7] was “inactive” throughout. In addition, the Potency in experiment [2] is 3.44 µM (active); in experiment [3] it was 0.122 µM (active); in experiment [4], 15.4 µM (active); in experiment [5], 0.077 µM (active). Also, the result in [6] and in experiment [8] was inactive.

Consider `CC(C)N(C(=O)SC/C(Cl)=C/Cl)C(C)C`, for which the Potency entry in experiment [1], in experiment [9] and in experiment [7] was “inactive” throughout. Besides, the Potency in experiment [2] is 21.8 µM (active); in experiment [3], 48.9 µM (active); in [4] it was 54.8 µM (active); in experiment [5], 48.9 µM (active). Also, the outcome in experiment [6] and in experiment [8] was inactive.

On to `CCOP(=O)(OCC)Oc1nc(Cl)c(Cl)cc1Cl`, for which the Potency result in experiment [1], in [2], in [3], in [4], in [9] and in experiment [7] was “inactive” in each case. Also, in [5], the Potency is 60.8 µM (active). Moreover, the outcome in experiment [6] and in [8] was inactive.

Take `CN=C=O`: the Potency entry in [10], in experiment [2], in experiment [3], in [4], in experiment [9] and in experiment [7] was “inactive” in each case. For the same compound, the outcome in experiment [6] and in experiment [8] was inactive.

Regarding `CC[C@H](C)[C@H]1O[C@]2(C=C[C@@H]1C)C[C@@H]1C[C@@H](C/C=C(\C)[C@@H](O[C@H]3C[C@H](OC)[C@@H](O[C@H]4C[C@H](OC)[C@@H](NC)[C@H](C)O4)[C@H](C)O3)[C@@H](C)/C=C/C=C3\CO[C@@H]4[C@H](O)C(C)=C[C@@H](C(=O)O1)[C@]34O)O2`, the Potency entry in experiment [1], in experiment [9] and in experiment [7] was “inactive” each time. The Potency in experiment [2] is 10.9 µM (active); in experiment [3], 17.2 µM (active); in experiment [4], 30.6 µM (active); in [5], 6.86 µM (active). The call in [6] and in [8] was inactive.

As to `Brc1ccc(Oc2ccc(Br)cc2Br)c(Br)c1`, the Potency entry in [1], in experiment [2], in experiment [3], in experiment [4], in experiment [9] and in experiment [7] was “inactive” in each case. In addition, the Potency in experiment [5] was 17.2 µM (active). The call in experiment [8] was inactive.

As to `N#CC(C#N)=NNc1cccc(Cl)c1`, the Potency entry in [1], in [4], in [9] and in experiment [7] was “inactive” each time. The figures for the Potency in experiment [2], in experiment [3] and in experiment [5] were 0.864 µM (active), 7.7 µM (active) and 0.109 µM (active), respectively. In addition, the result in experiment [6] and in experiment [8] was inactive.

In the case of `Cc1c([N+](=O)[O-])c(C)c([N+](=O)[O-])c(C(C)(C)C)c1[N+](=O)[O-]`, the Potency result in experiment [1], in experiment [2], in [3], in experiment [4], in experiment [9] and in [7] was “inactive” throughout. Also, in [5], the Potency was 15.4 µM (active). The result in experiment [6] and in experiment [8] was inactive.

`CC(C)C(Nc1ccc(C(F)(F)F)cc1Cl)C(=O)OC(C#N)c1cccc(Oc2ccccc2)c1` (stereo unspecified): the Potency result in experiment [1], in experiment [2], in experiment [3], in [4], in [9] and in [7] was “inactive” in each case. The Potency in experiment [5] is 49 µM (active). The call in [6] and in [8] was inactive.

Consider `O=S(=O)(O)F`, for which the Potency entry in experiment [1], in experiment [2], in experiment [3], in experiment [4], in experiment [5] and in [9] was “inactive” each time. The Potency result in experiment [7] is “inactive”. Besides, the compound was called inactive in [6] and in experiment [8].

For `Clc1ccc(C(c2ccc(Cl)cc2)C(Cl)Cl)cc1`, the Potency entry in [1], in experiment [3], in [4], in [9] and in [7] was “inactive” throughout. The Potency in experiment [2] is 62.1 µM (active) and 61.1 µM (active); in [5] it was 9.85 µM (active) and 9.69 µM (active). In addition, the compound was classed as inactive in experiment [6] and in [8].

Consider `O=C(O)CCCCCCNC1c2ccccc2CCc2ccccc21`, for which the Potency result in experiment [1], in experiment [2], in experiment [3], in experiment [4], in experiment [5] and in experiment [9] was “inactive” in each case. In experiment [7], the Potency entry is “inactive”. Also, in experiment [8], the compound was classed as inactive.

For the compound `ClC(Cl)C(Cl)(Cl)Cl`, the Potency entry in experiment [1], in experiment [2], in experiment [3], in experiment [4], in experiment [5] and in experiment [9] was “inactive” each time. Besides, in experiment [7], the Potency result was “inactive”. Moreover, the compound was called inactive in [8].

For `COP(=O)(OC)Oc1ccc([N+](=O)[O-])cc1`, the Potency entry in experiment [1], in experiment [2], in experiment [3], in [4], in [5] and in experiment [9] was “inactive” each time. Besides, in [7], the Potency entry was “inactive”. The result in experiment [6] and in experiment [8] was inactive.

On to `COP(=S)(OC)Oc1nc(Cl)c(Cl)cc1Cl`, for which the Potency result in experiment [1], in [2], in experiment [3], in [4], in [9] and in [7] was “inactive” each time. The Potency in experiment [5] is 48.5 µM (active). Besides, the call in experiment [6] and in experiment [8] was inactive.

For the compound `CN1C(=O)[C@@H](NC(=O)c2cc3ccccc3[nH]2)N=C(c2ccccc2)c2ccccc21`, the Potency is 11.9 µM (active) in experiment [1] and 10.6 µM (active) in experiment [5]. Further, the Potency result in experiment [2], in experiment [3], in [4], in experiment [9] and in experiment [7] was “inactive” in each case. Also, the result in [6] and in experiment [8] was inactive.

As for `CCNS(=O)(=O)C(F)(F)C(F)(F)C(F)(F)C(F)(F)C(F)(F)C(F)(F)C(F)(F)C(F)(F)F`, the Potency result in experiment [1], in experiment [2], in [9] and in experiment [7] was “inactive” in each case. The values for the Potency in experiment [4] and in experiment [5] were 5.22 µM (active) and 1.85 µM (active), respectively. Further, the call in [6] and in [8] was inactive.

As for `CCC(C)Nc1c([N+](=O)[O-])cc(C(C)(C)C)cc1[N+](=O)[O-]` (stereo unspecified), the Potency result in experiment [1], in experiment [2], in [3], in [9] and in experiment [7] was “inactive” each time. Besides, the compound was classed as inactive in experiment [6] and in experiment [8].

With `CN1CCc2cc(Cl)c(O)cc2[C@H]2c3ccccc3CC[C@@H]21`, the Potency entry in [1], in experiment [2], in experiment [3], in [4], in [9] and in experiment [7] was “inactive” each time. Besides, the call in experiment [6] and in experiment [8] was inactive.

With `COP(=S)(NC(C)C)Oc1ccc(C)cc1[N+](=O)[O-]` (stereo unspecified), the Potency entry in experiment [1], in experiment [2], in [4], in [9] and in [7] was “inactive” each time. Also, the Potency in experiment [5] was 24.3 µM (active). Moreover, the result in experiment [6] and in experiment [8] was inactive.

For the compound `O=c1c2ccccc2c(=O)c2c1cc(Cl)c1[nH]c3c([nH]c12)c(Cl)cc1c(=O)c2ccccc2c(=O)c13`, the Potency entry in experiment [1], in experiment [2], in [3], in [4], in experiment [9] and in experiment [7] was “inactive” throughout. In addition, the compound was called inactive in experiment [6] and in experiment [8].

Take `CC(C)N(C(=O)CCl)c1ccccc1`: the Potency entry in [1], in [4], in experiment [5], in [9] and in experiment [7] was “inactive” each time. The Potency entry in experiment [2] was “inactive and 30.6 µM (active)”. In addition, the result in experiment [6] and in experiment [8] was inactive.

For the compound `COP(=S)(OC)Oc1ccc([N+](=O)[O-])c(C)c1`, the Potency entry in [1], in experiment [2], in [3], in experiment [9] and in experiment [7] was “inactive” in each case. Besides, the Potency in experiment [5] was 68.6 µM (active). In addition, the outcome in experiment [6] and in [8] was inactive.

`CCC1(CC)C(=O)N=C(O)NC1=O`: the Potency result in experiment [1], in experiment [2], in [3], in experiment [4], in experiment [9] and in experiment [7] was “inactive” each time. Besides, the compound was called inactive in experiment [8].
